Compounds without any hit were thinned out: in the full panel of roughly 83,000, 20% have a hit.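 In brief: 96-well plates, 48 h treatment, single concentration, percent growth endpoint.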 Values without a mark were called inactive. Calls of active or inactive are those of the source. How the source made its calls: active means growth percent below 10; inactive means the rest.
What was measured:
Experiment in all cases: NCI-60 one-dose screen, 48 h (100 = growth as untreated, 0 = no growth, -100 = all killed)
Settings in all cases: 10 µM
HCT-15 colon = system: HCT-15 colon
HT29 colon = system: HT29 colon
SNB-75 CNS = system: SNB-75 CNS
SNB-19 CNS = system: SNB-19 CNS
U251 CNS = system: U251 CNS
PC-3 prostate = system: PC-3 prostate
SK-MEL-5 melanoma = system: SK-MEL-5 melanoma
UACC-62 melanoma = system: UACC-62 melanoma
LOX IMVI melanoma = system: LOX IMVI melanoma
SK-MEL-28 melanoma = system: SK-MEL-28 melanoma
SK-MEL-2 melanoma = system: SK-MEL-2 melanoma
SN12C renal = system: SN12C renal
UO-31 renal = system: UO-31 renal
TK-10 renal = system: TK-10 renal
ACHN renal = system: ACHN renal
CAKI-1 renal = system: CAKI-1 renal
A498 renal = system: A498 renal
CCRF-CEM leukemia = system: CCRF-CEM leukemia
MOLT-4 leukemia = system: MOLT-4 leukemia

| SMILES | growth (HCT-15 colon) | growth (HT29 colon) | growth (SNB-75 CNS) | growth (SNB-19 CNS) | growth (U251 CNS) | growth (PC-3 prostate) | growth (SK-MEL-5 melanoma) | growth (UACC-62 melanoma) | growth (LOX IMVI melanoma) | growth (SK-MEL-28 melanoma) | growth (SK-MEL-2 melanoma) | growth (SN12C renal) | growth (UO-31 renal) | growth (TK-10 renal) | growth (ACHN renal) | growth (CAKI-1 renal) | growth (A498 renal) | growth (CCRF-CEM leukemia) | growth (MOLT-4 leukemia) |
| --- | --- | --- | --- | --- | --- | --- | --- | --- | --- | --- | --- | --- | --- | --- | --- | --- | --- | --- | --- |
| O=NN(CCCl)C(=O)NCc1ccc(-c2ccc(CNC(=O)N(CCCl)N=O)cc2)cc1 | 98.7% | 96.9% | 82.7% | 84.6% | 70.3% | 86.7% | 94.2% | 86.2% | 72.2% | 104% | 95.1% | 97.8% | 67.7% | 105% | 105% | 96.6% | 102% | 93.3% | 82.3% |
| O=C(NC1CCCC1)c1ccc(N2CCC(NCc3cccc(C(F)(F)F)c3)CC2)cc1 | 77.8% | 36.7% | 85.3% | 105% | 82.9% | 83.3% | 79.5% | 104% | 89.7% | 108% | 108% | 94.2% | 62.3% | 101% | 97.9% | 101% | 92.1% | 75.7% | 70.2% |
| Fc1ccc2[nH]c3c(NCCCN4CCOCC4)ncnc3c2c1 | 91.1% | 66.1% | -0.656% (active) | 91.7% | 41.1% | 83% | 92.2% | 92.3% | 69.1% | 104% | 65.7% | 63.8% | 45.9% | 12.7% | 23.9% | 25.2% | 130% | 74.7% | 83.1% |
| CCCc1c(C)nc2scc(-c3ccc(Cl)cc3)n2c1=O | 101% | 101% | 97.9% | 105% | 97.2% | 97.3% | 99.1% | 100% | 95.8% | 112% | 95.1% | 96.3% | 73% | 102% | 95.3% | 96.6% | 98.2% | 95% | 87.1% |
| Cc1ccc2nc(-c3ccc(OCC(=O)N=Nc4c(O)[nH]c5ccccc45)cc3)[nH]c2c1 | 86.3% | 41.2% | 109% | 50% | 6.05% (active) | 7.33% (active) | 94.3% | 96.5% | 39% | 102% | 104% | 57.3% | 96.1% | 103% | 95.6% | 93.4% | 93.2% | 9.27% (active) | 39.6% |
| COc1ccc2c(=O)cc(C(Cl)(Cl)Cl)oc2c1 | 5.59% (active) | -41.8% (active) | -78.3% (active) | 1.99% (active) | -0.183% (active) | -37% (active) | -91.9% (active) | -73.2% (active) | -15.5% (active) | -82.7% (active) | -75.2% (active) | 2.57% (active) | -19.3% (active) | -20.4% (active) | 10.6% | -14.5% (active) | -68.5% (active) | -21.2% (active) | -23.9% (active) |
| COc1ccc(C(C)=O)cc1N1C(=O)C2C(C1=O)C1(c3ccccc3)C(=O)C2(c2ccccc2)C(c2ccc(C)cc2)=C1c1ccc(C)cc1 (centres undefined) | 25.3% | 21.4% | 57.3% | 29.7% | 14.8% | 12.6% | -29.1% (active) | -70.9% (active) | 7.38% (active) | 37.6% | -0.955% (active) | 26.2% | -4.71% (active) | 13.7% | 23.1% | 6.11% (active) | 54.1% | 8.66% (active) | 12.6% |
| N#C/C(=C/c1cc([N+](=O)[O-])ccc1Cl)C(N)=O | 83.4% | 80.3% | 88.9% | 99.7% | 93.6% | 88.7% | 98.8% | 104% | 68.8% | 105% | 88.2% | 98.8% | 72.7% | 108% | 105% | 86.9% | 111% | 63.1% | 87.1% |
| COc1cccc2c1C(=O)c1c(O)c3c(c(O)c1C2=O)C[C@@](O)(C(=O)COC(=O)c1cccnc1)C[C@@H]3OC1CC(N)C(O)C(C)O1 (some centres undefined) | 32.9% | -29.5% (active) | -75% (active) | 5.16% (active) | -14.4% (active) | -41.8% (active) | -49.1% (active) | -88.4% (active) | 0.723% (active) | -13.8% (active) | -71.1% (active) | 6.29% (active) | -40.4% (active) | -9.29% (active) | -7.12% (active) | -40.7% (active) | -56.6% (active) | 0.652% (active) | -24.8% (active) |
| CCCCc1ccc(NC(=O)N(CCCl)N=O)cc1 | 102% | 99.6% | 90.4% | 88.5% | 80.8% | 94% | 97.9% | 86.2% | 89.3% | 101% | 94.8% | 96.1% | 81.3% | 105% | 106% | 99.3% | 103% | 88.2% | 98.7% |
| O=C(O)c1cc(C(F)(F)F)cc(C(F)(F)F)c1 | 104% | 100% | 97.6% | 118% | 103% | 97.7% | 109% | 108% | 99.7% | 103% | 97.1% | 104% | 77.8% | 135% | 105% | 99.6% | 84.4% | 102% | 95% |
| CCOC(=O)CSC(=S)SCC(=O)OCC | 94.6% | 99.8% | 83.1% | 105% | 104% | 103% | 106% | 101% | 98.6% | 97.7% | 96.7% | 106% | 102% | 132% | 109% | 103% | 121% | 85.1% | 96.6% |
| COc1cccc2c1O/C(=C\c1ncc([N+](=O)[O-])n1C)C2=O | 5.88% (active) | -20.7% (active) | 39.2% | -2.3% (active) | -11.7% (active) | -21.2% (active) | -92.4% (active) | -77.7% (active) | -58.8% (active) | -25.4% (active) | -51.5% (active) | -54.2% (active) | -34.7% (active) | -33.7% (active) | 7.42% (active) | -26.5% (active) | -33.4% (active) | 8.19% (active) | -1.08% (active) |
| NCCNc1ccc2cc(-c3nc4ccccc4[nH]3)c(=O)oc2c1 | 79.4% | 108% | 85.1% | 105% | 94.9% | 79.7% | 93.5% | 87.4% | 85% | 93.7% | 106% | 92.2% | 81.7% | 128% | 95.8% | 96.3% | 94.7% | 81.9% | 88.4% |
| FC(F)(F)c1ccc(-c2cnc(Cl)nc2NCc2cc(C(F)(F)F)cc(C(F)(F)F)c2)cc1 | 8.09% (active) | 21.3% | 27.2% | 14.8% | 10.7% | 4.94% (active) | 77.3% | 6.65% (active) | -8.46% (active) | 46% | -21.6% (active) | 12.4% | -9.98% (active) | 21.8% | 2.83% (active) | 1.18% (active) | -4.04% (active) | 18.8% | 21.1% |
| CCc1ccc(Nc2cc(C)nc3nc(C)nn23)cc1 | -3.95% (active) | -76.3% (active) | 29.6% | 15.4% | -98.9% (active) | 1.4% (active) | -97.8% (active) | -99.1% (active) | -98.2% (active) | -98% (active) | 14.5% | 26.2% | 13.4% | -6.1% (active) | -2.86% (active) | 0.395% (active) | 34.7% | -10.6% (active) | -20.7% (active) |

— PubChem BioAssay (NCI)
